Records with an inconclusive call do not appear. Entries that show only a call come without a potency. Calls of active or inactive are those of the source. The call rests on the fitted dose curve; in most records, active means well fitted inhibition curve with a large enough effect; inconclusive means small, poorly fitted or top-dose-only effect; inactive means flat fitted curve, though single readings scatter. Where a SMILES comes first, the peptide text is derived from it. Bridges are numbered along the chain shown (N, C = ends). [ ]: non-standard residue; d: D form. The star is where a group is joined. X1 = CC[C@@H](C)[C@@H](N)C1=N[C@H](C(=O)*)CS1; d(aIle) = CC[C@H](C)[C@@H](N)C(=O)O; dOrn = NCCC[C@@H](N)C(=O)O
Assay: P-glycoprotein substrates identified in KB-8-5-11 adenocarcinoma cell line, qHTS therapeutic library screen (AID 1346987); further: nearly all actives have a fitted effect of over 65% in size
Settings: KB-8-5-11 (P-gp overexpressing) viability, CellTiter-Glo, 72 h; series mostly up to 44.5 µM
How it was run: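 KB-8-5-11: colchicine-selected sub-line of KB-3-1 over-expressing P-gp; assay medium lacked colchicine. 72 h drug exposure at 37 degree C, CellTiter-Glo.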

SMILES | Potency
CC[C@@H](C)[C@@H](N)C1=N[C@H](C(=O)N[C@@H](CC(C)C)C(=O)N[C@@H](CCC(=O)O)C(=O)N[C@@H](C(=O)N[C@@H]2CCCCNC(=O)[C@@H](CC(N)=O)NC(=O)[C@@H](CC(=O)O)NC(=O)[C@@H](Cc3cnc[nH]3)NC(=O)[C@@H](Cc3ccccc3)NC(=O)[C@@H]([C@H](C)CC)NC(=O)[C@@H](CCCN)NC2=O)[C@@H](C)CC)CS1 (X1-LE[d(aIle)][dK][dOrn][dI][dF][dH][dD][dN]; lactam 4-C) | inactive
NC(N)=NCC1COC2(CCCCC2)O1 (configuration not stated) | inactive
FC(F)(F)COCC(F)(F)F | inactive
COC(=O)CCC[N+](C)(C)C | inactive
CC(C)(CO)[C@@H](O)C(=O)NCCCC(=O)O | inactive
CC(C)C[C@@H](NC(=O)[C@@H](O)[C@H](N)Cc1ccccc1)C(=O)O | inactive
c1ccc2cc(C3=NCCN3)ccc2c1 | inactive
O=C(NCCNCC(O)COc1ccc(O)cc1)N1CCOCC1 (configuration not stated) | inactive
CCCCCCCCCC(=O)NO | inactive
COC1[C@@H](O[C@@H]2O[C@H](C)[C@@H](O[C@H]3C[C@@](C)(O)[C@H](OC(=O)CC(C)C)[C@H](C)O3)[C@H](N(C)C)[C@H]2O)[C@@H](CC=O)C[C@@H](C)[C@@H](O)/C=C/C=C/C[C@@H](C)OC(=O)C[C@H]1OC(C)=O (some centres not stated) | inactive
CCC(Cc1c(I)cc(I)c(O)c1I)C(=O)O (configuration not stated) | inactive
C=CC[N+]1([C@H]2C[C@H]3[C@@H]4CC[C@H]5C[C@H](O)[C@@H](N6CCOCC6)C[C@]5(C)[C@H]4CC[C@]3(C)[C@H]2OC(C)=O)CCCC1 | inactive
